Inconclusive results are not listed. Active and inactive are the calls of the source. Calls follow the shape of the dose curve; as a rule, active = well fitted cell-killing curve with a large enough effect; inconclusive = small, poorly fitted or top-dose-only effect, or effect the other way; inactive = flat fitted curve, though single readings scatter.
What was measured:
Experiment in all cases: Primary qHTS to identify gynecologic anti-cancer compounds using libraries of approved drugs and bioactive compounds (AID 1345084); also: nearly all actives have a fitted effect of over 55% in size
C33A = conditions: Gynecologic cancer cell panel viability, ATPlite luminescence, 48 h; series mostly up to 57.5 µM
Procedure, shortened: (§1)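 Cytotoxicity screen measuring ATP content by luciferase luminescence. Each compound is applied at five concentrations for 48 h at 37 C with 5% CO2.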

CAOV3 = conditions: Gynecologic cancer cell panel viability, ATPlite luminescence, 48 h; series mostly up to 57.5 µM
Procedure, shortened: as §1

CASKI = conditions: Gynecologic cancer cell panel viability, ATPlite luminescence, 48 h; series mostly up to 57.5 µM
Procedure, shortened: as §1

Es-2 = conditions: Gynecologic cancer cell panel viability, ATPlite luminescence, 48 h; series mostly up to 57.5 µM
Procedure, shortened: as §1

HeLa = conditions: Gynecologic cancer cell panel viability, ATPlite luminescence, 48 h; series mostly up to 57.5 µM
Procedure, shortened: as §1

Hek293T = conditions: Gynecologic cancer cell panel viability, ATPlite luminescence, 48 h, control line for the selectivity index; series mostly up to 57.5 µM
Procedure, shortened: as §1

JEG-3 = conditions: Gynecologic cancer cell panel viability, ATPlite luminescence, 48 h; series mostly up to 57.5 µM
Procedure, shortened: as §1

OV90 = conditions: Gynecologic cancer cell panel viability, ATPlite luminescence, 48 h; series mostly up to 57.5 µM
Procedure, shortened: as §1

PA-1 = conditions: Gynecologic cancer cell panel viability, ATPlite luminescence, 48 h; series mostly up to 57.5 µM
Procedure, shortened: as §1

Tov112D = conditions: Gynecologic cancer cell panel viability, ATPlite luminescence, 48 h; series mostly up to 57.5 µM
Procedure, shortened: as §1

Tov-21-G = conditions: Gynecologic cancer cell panel viability, ATPlite luminescence, 48 h; series mostly up to 57.5 µM
Procedure, shortened: as §1

SKOV3 = conditions: Gynecologic cancer cell panel viability, ATPlite luminescence, 48 h; series mostly up to 57.5 µM
Procedure, shortened: as §1
% is scaled to controls: 0 for no effect and ±100 for the full control effect; potency is read from the fitted curve at half-maximal effect.

CC(C)[C@@H](CS(=O)(=O)C(C)C)N1C(=O)[C@@](C)(CC(=O)O)C[C@H](c2cccc(Cl)c2)[C@H]1c1ccc(Cl)cc1
inactive: Potency (C33A) | Potency (CAOV3) | Potency (CASKI) | Potency (Es-2) | Potency (HeLa) | Potency (Hek293T) | Potency (JEG-3) | Potency (OV90) | Potency (Tov112D)
active: Potency (PA-1) 4.47 µM

CC/C=C/CC1=C(CCCCC(CCC(=O)O)OC(C)=O)CCC1=O (stereo unspecified)
inactive: Potency (C33A) | Potency (CAOV3) | Potency (CASKI) | Potency (Es-2) | Potency (HeLa) | Potency (Hek293T) | Potency (JEG-3) | Potency (OV90) | Potency (PA-1) | Potency (Tov-21-G) | Potency (Tov112D)

CC(=O)O[C@@H]1[C@@H](O)[C@H](O[C@H]2CC[C@]34C[C@]35CC[C@]3(C)[C@@H]([C@@]6(C)CC[C@@H](C(C)(C)O)O6)[C@@H](O)C[C@@]3(C)[C@@H]5C[C@H](O[C@@H]3O[C@H](CO)[C@@H](O)[C@H](O)[C@H]3O)[C@H]4C2(C)C)OC[C@H]1O
inactive: Potency (C33A) | Potency (CAOV3) | Potency (CASKI) | Potency (Es-2) | Potency (HeLa) | Potency (Hek293T) | Potency (JEG-3) | Potency (OV90) | Potency (PA-1) | Potency (Tov-21-G) | Potency (Tov112D)

CC(C)=CCC[C@](C)(O[C@@H]1O[C@H](CO[C@@H]2O[C@H](CO)[C@@H](O)[C@H](O)[C@H]2O)[C@@H](O)[C@H](O)[C@H]1O)C1CC[C@]2(C)[C@@H]1[C@H](O)CC1[C@@]3(C)CC[C@H](O[C@@H]4O[C@H](CO)[C@@H](O)[C@H](O)[C@H]4O[C@@H]4O[C@H](CO)[C@@H](O)[C@H](O)[C@H]4O)C(C)(C)[C@@H]3CC[C@]12C (stereo partly specified)
inactive: activity change, negative = cytotoxicity (C33A) 0.112% [at 11.6 µM] | activity change, negative = cytotoxicity (CAOV3) 10.1% [at 11.6 µM] | activity change, negative = cytotoxicity (CASKI) 27.8% [at 11.6 µM] | activity change, negative = cytotoxicity (Es-2) -0.241% [at 11.6 µM] | activity change, negative = cytotoxicity (HeLa) -0.531% [at 11.6 µM] | activity change, negative = cytotoxicity (Hek293T) -3.2% [at 11.6 µM] | activity change, negative = cytotoxicity (JEG-3) -5.88% [at 11.6 µM] | activity change, negative = cytotoxicity (OV90) 2.46% [at 11.6 µM] | activity change, negative = cytotoxicity (PA-1) 0.278% [at 11.6 µM] | activity change, negative = cytotoxicity (Tov-21-G) 1.55% [at 11.6 µM] | activity change, negative = cytotoxicity (Tov112D) 0.741% [at 11.6 µM]

C[C@@H]1O[C@@H](O[C@H]2[C@H](O)[C@@H](O)[C@H](O[C@H]3[C@H](O[C@H]4CC[C@@]5(C)C(=CC[C@@H]6C5CC[C@]5(C)[C@@H]7[C@H](C[C@@H]65)O[C@]5(CC[C@@](C)(CO[C@@H]6O[C@H](CO)[C@@H](O)[C@H](O)[C@H]6O)O5)[C@H]7C)C4)O[C@H](CO)[C@@H](O)[C@@H]3O)O[C@@H]2CO)[C@H](O)[C@H](O)[C@H]1O (stereo partly specified)
active: Potency (PA-1) 1.78 µM
inactive: activity change, negative = cytotoxicity (C33A) 1.06% [at 11.6 µM] | activity change, negative = cytotoxicity (CAOV3) -9.22% [at 11.6 µM] | activity change, negative = cytotoxicity (CASKI) 21.1% [at 11.6 µM] | activity change, negative = cytotoxicity (Es-2) 3.9% [at 11.6 µM] | activity change, negative = cytotoxicity (HeLa) 6.34% [at 11.6 µM] | activity change, negative = cytotoxicity (Hek293T) -9.56% [at 11.6 µM] | activity change, negative = cytotoxicity (JEG-3) 4.71% [at 11.6 µM] | activity change, negative = cytotoxicity (OV90) 5.27% [at 11.6 µM] | activity change, negative = cytotoxicity (Tov112D) 13% [at 11.6 µM]

CCN(Cc1cccnc1)C(=O)CN(c1ccc(OC)nc1)S(=O)(=O)c1ccccc1C
inactive: Potency (C33A) | Potency (CAOV3) | Potency (CASKI) | Potency (Es-2) | Potency (HeLa) | Potency (Hek293T) | Potency (JEG-3) | Potency (OV90) | Potency (PA-1) | Potency (Tov-21-G) | Potency (Tov112D)

CC(C)C[C@H](CC(=O)NO)C(=O)N[C@@H](Cc1ccc2ccccc2c1)C(=O)N[C@@H](C)C(=O)NCCN
inactive: Potency (C33A) | Potency (CAOV3) | Potency (CASKI) | Potency (Es-2) | Potency (HeLa) | Potency (Hek293T) | Potency (JEG-3) | Potency (OV90) | Potency (PA-1) | Potency (Tov-21-G) | Potency (Tov112D)

CC(=O)c1ccc2c(c1)C(O)C(C(C)(C)O)O2 (stereo unspecified)
inactive: Potency (C33A) | Potency (CAOV3) | Potency (CASKI) | Potency (Es-2) | Potency (HeLa) | Potency (Hek293T) | Potency (JEG-3) | Potency (OV90) | Potency (PA-1) | Potency (Tov-21-G) | Potency (Tov112D)

Cc1cc(C(=O)Nc2cccc(C(=O)Nc3cccc(C(F)(F)F)c3)c2)on1
inactive: Potency (C33A) | Potency (CAOV3) | Potency (CASKI) | Potency (Es-2) | Potency (HeLa) | Potency (Hek293T) | Potency (JEG-3) | Potency (OV90) | Potency (PA-1) | Potency (Tov112D)

CC(=O)C1=C(C)N(c2cccc(C(F)(F)F)c2)C(=O)N[C@H]1c1ccc(C#N)nc1
inactive: activity change, negative = cytotoxicity (C33A) 16.9% [at 11.6 µM] | activity change, negative = cytotoxicity (CAOV3) 8.36% [at 11.6 µM] | activity change, negative = cytotoxicity (CASKI) 11.8% [at 11.6 µM] | activity change, negative = cytotoxicity (Es-2) 6.68% [at 11.6 µM] | activity change, negative = cytotoxicity (HeLa) 11% [at 11.6 µM] | activity change, negative = cytotoxicity (Hek293T) -1.04% [at 11.6 µM] | activity change, negative = cytotoxicity (JEG-3) -3.38% [at 11.6 µM] | activity change, negative = cytotoxicity (OV90) 5.76% [at 11.6 µM] | activity change, negative = cytotoxicity (SKOV3) 12.1% [at 11.6 µM] | activity change, negative = cytotoxicity (Tov-21-G) 3.34% [at 11.6 µM] | activity change, negative = cytotoxicity (Tov112D) -8.52% [at 11.6 µM]

CC(C)N(CCCCOCC(=O)NS(C)(=O)=O)c1cnc(-c2ccccc2)c(-c2ccccc2)n1
inactive: Potency (C33A) | Potency (CAOV3) | Potency (CASKI) | Potency (Es-2) | Potency (HeLa) | Potency (Hek293T) | Potency (JEG-3) | Potency (OV90) | Potency (PA-1) | Potency (Tov-21-G) | Potency (Tov112D)

CCCOc1ccc(-c2nc(OC)c3ccccc3n2)cc1
inactive: Potency (C33A) | Potency (CAOV3) | Potency (CASKI) | Potency (Es-2) | Potency (HeLa) | Potency (Hek293T) | Potency (JEG-3) | Potency (OV90) | Potency (PA-1) | Potency (Tov-21-G) | Potency (Tov112D)

O=C(O)CC1CCC(c2ccc(-c3ccc4nc(C(=O)NCc5ccc(OC(F)(F)F)cc5)cn4c3)cc2)CC1 (stereo unspecified)
inactive: Potency (C33A) | Potency (CAOV3) | Potency (CASKI) | Potency (Es-2) | Potency (HeLa) | Potency (Hek293T) | Potency (JEG-3) | Potency (OV90) | Potency (PA-1) | Potency (Tov-21-G) | Potency (Tov112D)

CC1OC(OC2C(OC3C(O[C@H]4CC[C@@]5(C)C(CC[C@]6(C)C5C(=O)C=C5C7CC(C)(C)CC(O)[C@]7(C)CC[C@]56C)C4(C)C)OC(C(=O)O)C(O)C3O)OCC(O)C2O)C(O)C(O)C1O (stereo partly specified)
inactive: activity change, negative = cytotoxicity (C33A) -11.1% [at 11.6 µM] | activity change, negative = cytotoxicity (CAOV3) -11.1% [at 11.6 µM] | activity change, negative = cytotoxicity (CASKI) -7.33% [at 11.6 µM] | activity change, negative = cytotoxicity (Es-2) -2.72% [at 11.6 µM] | activity change, negative = cytotoxicity (HeLa) 6.46% [at 11.6 µM] | activity change, negative = cytotoxicity (Hek293T) -13.7% [at 11.6 µM] | activity change, negative = cytotoxicity (JEG-3) -7.16% [at 11.6 µM] | activity change, negative = cytotoxicity (OV90) -4.31% [at 11.6 µM] | activity change, negative = cytotoxicity (PA-1) -3.12% [at 11.6 µM] | activity change, negative = cytotoxicity (Tov-21-G) 2.59% [at 11.6 µM] | activity change, negative = cytotoxicity (Tov112D) -1.77% [at 11.6 µM]

— PubChem BioAssay (NCATS)
